# Laboratory results from publication PMC6212790, “How bacterial xenogeneic silencer rok distinguishes foreign from self DNA in its resident genome”.
# Whole data set: some 33,000 sequences, median “e-score” near -0.037, cut for the highest 2% near 0.34. Shown is part of a subset that was picked to be rich in the highest values.
# Molecular target: T1, GST-Rok (full length) (Bacillus subtilis subsp. subtilis str. …, UniProt O34857 1-191)
# T1 sequence: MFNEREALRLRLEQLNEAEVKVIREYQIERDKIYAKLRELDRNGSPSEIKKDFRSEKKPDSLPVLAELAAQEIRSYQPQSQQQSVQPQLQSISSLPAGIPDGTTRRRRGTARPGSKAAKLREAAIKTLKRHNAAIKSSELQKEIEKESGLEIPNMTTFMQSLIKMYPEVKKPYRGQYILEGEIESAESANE
# Assay: protein binding microarray; Rok is a gene silencer of Bacillus subtilis; high values mean tight binding
# Details: protein: recombinant; tags: GST (pTH5325, pDEST15-Magic modified); dsDNA, one strand shown
# Summary of the method: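 Every oligonucleotide joins a 25-mer constant primer to a 35-mer variable part drawn from a de Bruijn sequence of order 10, so each non-palindromic 8-mer appears at least 32 times and each palindromic 8-mer 16 times. The preference for every 8-mer is reported as a unitless, rank-based enrichment score (E-score). This score spans 0.5 for the most favored 8-mer to −0.5 for the most disfavored.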
row,Sequence,binding signal
1,GTTGGTTA,0.26 E-score
2,CAATAACG,0.0291 E-score
3,CGGTAGAA,0.417 E-score
4,CGACGCAA,0.0906 E-score
5,AATATTCC,0.131 E-score
6,AGCTACCC,-0.139 E-score
7,TCAAGCAA,-0.0617 E-score
8,ATACCTAC,0.351 E-score
9,CTGTATAA,0.265 E-score
10,AAGTATAC,0.251 E-score
11,GTCCAGAA,-0.0598 E-score
12,ACTAGGCG,-0.156 E-score
13,AGTAGTAG,0.349 E-score
14,CGTAGGCC,-0.17 E-score
15,CAGTGTAA,0.192 E-score
16,ACTGTCAC,0.011 E-score
17,GTGGCTGA,-0.0523 E-score
18,AGTGGCAG,-0.029 E-score
19,TAGCTATA,0.346 E-score
20,ACATCGAT,0.166 E-score
21,GAACCAGC,-0.148 E-score
22,CAGTTGAG,-0.000936 E-score
23,CTAGATAG,0.346 E-score
24,TAAATCTA,0.308 E-score
25,AATTTATA,0.435 E-score

row,Sequence,binding signal
1,AGTAGTTC,0.413 E-score
2,ACATACTA,0.361 E-score
3,AGACTAGA,0.173 E-score
4,AGTGACAT,0.101 E-score
5,CTCGAAAG,-0.0828 E-score
6,AACTTCGG,-0.044 E-score
7,AAACTCTC,0.106 E-score
8,ACCTTGGA,-0.145 E-score
9,CTATACTC,0.137 E-score
10,GAATAGTA,0.285 E-score
11,ACATATGA,0.069 E-score
12,ACTAGTCC,0.108 E-score
13,TACAAATA,0.375 E-score
14,GACGTATA,0.212 E-score
15,CTTATAAA,0.0863 E-score
16,ACATATTA,0.345 E-score
17,ACATGTAC,0.358 E-score
18,ATATATCC,0.18 E-score
19,ACAAATAC,0.249 E-score
20,GCATATGC,0.129 E-score
21,GGCAGCTA,-0.0821 E-score
22,CTATTTTA,0.325 E-score
23,AGGTAGTG,0.0916 E-score
24,CATATAAG,0.119 E-score
25,AAATCTCG,0.144 E-score

row,Sequence,binding signal
1,GTATACCA,0.311 E-score
2,ACAGTAAC,0.293 E-score
3,AGAACTAA,0.254 E-score
4,CGAACTAG,0.319 E-score
5,GGGATTGA,-0.112 E-score
6,AGAGTAAT,0.197 E-score
7,AAAAGGAG,-0.188 E-score
8,ACTAGAAA,0.344 E-score
9,ATAACTTG,0.289 E-score
10,GATCGATA,0.269 E-score
11,AATGTACA,0.347 E-score
12,GAATACTA,0.295 E-score
13,AATAATGT,0.222 E-score
14,AGTGACAG,-0.0878 E-score
15,ATAGAAAC,0.288 E-score
16,AAGGTAGG,0.133 E-score
17,AATGACCG,-0.0639 E-score
18,CACAAAGC,0.0266 E-score
19,CATTCTAA,0.0993 E-score
20,AACTAGAG,0.107 E-score
21,ACATAAGT,0.127 E-score
22,AGAATGAA,0.111 E-score
23,GGATAGTA,0.208 E-score
24,GTCGTTTA,0.0636 E-score
25,AATACAGA,0.0991 E-score

row,Sequence,binding signal
1,ATCTACTA,0.446 E-score
2,CGATAGAA,0.344 E-score
3,CGCCATTC,-0.0796 E-score
4,AGTCAAAA,0.108 E-score
5,TAAGCTGA,-0.0981 E-score
6,CGATTATA,0.215 E-score
7,CAATACTA,0.261 E-score
8,AAATAGAC,0.0132 E-score
9,ATGTTATC,0.206 E-score
10,CATGGTAC,0.13 E-score
11,ATATCTAA,0.371 E-score
12,ACAATAAC,0.214 E-score
13,ATAAACAA,0.0341 E-score
14,CTAATGAC,-0.05 E-score
15,AAACTATT,0.458 E-score
16,AAACATAT,0.316 E-score
17,ACATCGGA,0.06 E-score
18,GACTACTA,0.34 E-score
19,AATTCTAA,0.252 E-score
20,AAGTCTGA,-0.121 E-score
21,ACTGTACT,0.209 E-score
22,ATTCTAGC,0.257 E-score
23,CTTATTGA,-0.157 E-score
24,ATTTATTA,0.312 E-score
25,ATTTTAAA,0.126 E-score

row,Sequence,binding signal
1,ACCATGCG,-0.0629 E-score
2,AAATATGA,0.199 E-score
3,TACTTATA,0.321 E-score
4,ATCTACTC,0.251 E-score
5,CCAACTGC,-0.00979 E-score
6,CTAGATGA,0.0637 E-score
7,CGGGCAGC,-0.142 E-score
8,ATAATAAA,0.297 E-score
9,AAACTAGT,0.459 E-score
10,CGGAGGAA,-0.194 E-score
11,ATTTTATA,0.41 E-score
12,TACTCTGA,-0.0307 E-score
13,CTAATTTC,0.162 E-score
14,GTAGCTAA,0.373 E-score
15,AAACAGCT,0.0473 E-score
16,AAAATGTA,0.287 E-score
17,GACTACCA,0.095 E-score
18,TTAGAAAA,0.185 E-score
19,ATATAGTC,0.25 E-score
20,ATAGATTA,0.301 E-score
21,ACGAAACT,0.337 E-score
22,AACTCTGA,0.0339 E-score
23,ATAAATAG,0.322 E-score
24,ATTACCTC,0.167 E-score
25,ATAGAATC,0.254 E-score

row,Sequence,binding signal
1,GCTGTGAC,-0.0172 E-score
2,CGAGATAG,0.0866 E-score
3,CCTCGGTA,0.0273 E-score
4,ATCAATGA,0.0966 E-score
5,ATATAGTG,0.274 E-score
6,GGAGCAAC,-0.104 E-score
7,AATAATAA,0.364 E-score
8,CAATTTAA,0.152 E-score
9,AGGTATAA,0.322 E-score
10,ATAATTAG,0.317 E-score
11,AATCTAGA,0.349 E-score
12,AGAGCTAG,-0.0248 E-score
13,AGTGATAG,0.377 E-score
14,AAATTTAT,0.351 E-score
15,ATTTATTC,0.219 E-score
16,GAATTTAA,0.0678 E-score
17,CTTATGTA,0.111 E-score
18,GGTACATA,0.196 E-score
19,CCTATATC,0.00873 E-score
20,CTAGGTGA,-0.041 E-score
21,AGCGGTTA,-0.138 E-score
22,ATAGTTTC,0.398 E-score
23,AAACTCCA,-0.0432 E-score
24,CTCTCACA,-0.156 E-score
25,AGTATAAA,0.278 E-score

row,Sequence,binding signal
1,ATATATGA,0.287 E-score
2,AATAGAAT,0.329 E-score
3,ATATACCC,0.188 E-score
4,GTTATTGA,0.0636 E-score
5,AGATAGAA,0.26 E-score
6,CATCACAG,-0.0903 E-score
7,ACATATTC,0.27 E-score
8,AGTGATAC,0.231 E-score
9,GTATTTTA,0.411 E-score
10,AAGTACTA,0.389 E-score
11,AGGTAGAA,0.419 E-score
12,ATACGATC,0.0843 E-score
13,GTAACTCA,0.22 E-score
14,ATCTAGTC,0.297 E-score
15,TATGTACA,0.378 E-score
16,AATTTACA,0.305 E-score
17,AAAGTACA,0.364 E-score
18,AAACTAGA,0.355 E-score
19,CGTTACTC,-0.0623 E-score
20,CGGTAGAC,-0.0961 E-score
21,CAGTTCTC,0.00617 E-score
22,ACATGTTG,-0.0393 E-score
23,TACTTACA,0.331 E-score
24,GGTTGTAC,0.114 E-score
25,GATATATA,0.365 E-score
